High-throughput results (PubChem)
CSC inhib: cancer stem cell inhibition; cancer stem cell-like cells viability, luminescence; inhibition, % at 7.5 µM; 300,000 compounds, 1.1% hits; in the data active means inhibition above about 75%; tested in HMLE shEcad cells
Beta apoptosis: beta cell apoptosis inhibition; INS-1E cytokine-induced death, ATP luminescence, 48 h; percent of positive-control rescue, neutral wells zero; protection from apoptosis, % (concentration not given with the values); 300,000 compounds, 0.8% hits;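 active means Every replicate reaches about 75%, or at least half do and their mean reaches it too, limit read from the data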;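 further: higher means more ATP so stronger rescue from cytokine killing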
MPTP inh: inhibitors of mitochondrial permeability transition pore. isolated mouse mitochondria, Ca2+ swelling absorbance, 30 min. inhibition, % at 10 µM. 360,000 compounds, 1.4% hits;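 active means inhibition of 50% or more, scaled per plate between neutral and stimulator controls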
NR3A LBD binder: NR3A (human) ligand-binding domain modulation; 340,000 compounds, 2.5% hits; NR3A LBD differential scanning fluorimetry, Tm shift; 0% = protein alone, 100% = glycine-bound protein; Tm shift relative to glycine control, % at 25 µM;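 active means melting temperature shift of at least 10% of the positive control shift, at one fixed dose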
SKKanGAS inh: blocks kanamycin growth of S. pyogenes SKKanGAS strain; BacTiter-Glo, 6 h; 300,000 compounds, 1.3% hits; AID 1662; inhibition, % at 7.5 µM;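 active means mean replicate score, as percent of positive control median, at least 50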;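 further: strain carries kanamycin resistance gene driven by streptokinase promoter and grows in 40 µg/ml kanamycin; loss of luminescence reflects streptokinase promoter inhibition or plain growth inhibition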
Mdm2-MdmX inh: human Mdm2/MdmX binding inhibition; SaOS-2 split-luciferase Mdm2/MdmX complementation, luminescence; inhibition, % at 8 µM; AID 485346; 330,000 compounds, 3% hits;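 active means inhibition of at least 50% at 8 µM in the primary screen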
Target sequence (O15151 whole entry, looked up): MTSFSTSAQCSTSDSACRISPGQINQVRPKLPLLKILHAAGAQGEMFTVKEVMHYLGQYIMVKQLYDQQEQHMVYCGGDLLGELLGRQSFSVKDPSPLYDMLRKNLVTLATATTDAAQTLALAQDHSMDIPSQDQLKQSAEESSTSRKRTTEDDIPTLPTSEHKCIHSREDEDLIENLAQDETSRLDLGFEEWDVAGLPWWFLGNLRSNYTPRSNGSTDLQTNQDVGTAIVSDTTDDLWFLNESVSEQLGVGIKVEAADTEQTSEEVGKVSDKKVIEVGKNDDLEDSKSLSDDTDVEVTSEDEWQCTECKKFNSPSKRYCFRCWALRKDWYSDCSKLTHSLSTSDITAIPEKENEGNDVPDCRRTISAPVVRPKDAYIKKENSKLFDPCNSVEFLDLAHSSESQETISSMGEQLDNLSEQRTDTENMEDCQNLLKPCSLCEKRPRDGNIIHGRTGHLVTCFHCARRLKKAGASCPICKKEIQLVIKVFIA
Target sequence (Q00987 whole entry, looked up): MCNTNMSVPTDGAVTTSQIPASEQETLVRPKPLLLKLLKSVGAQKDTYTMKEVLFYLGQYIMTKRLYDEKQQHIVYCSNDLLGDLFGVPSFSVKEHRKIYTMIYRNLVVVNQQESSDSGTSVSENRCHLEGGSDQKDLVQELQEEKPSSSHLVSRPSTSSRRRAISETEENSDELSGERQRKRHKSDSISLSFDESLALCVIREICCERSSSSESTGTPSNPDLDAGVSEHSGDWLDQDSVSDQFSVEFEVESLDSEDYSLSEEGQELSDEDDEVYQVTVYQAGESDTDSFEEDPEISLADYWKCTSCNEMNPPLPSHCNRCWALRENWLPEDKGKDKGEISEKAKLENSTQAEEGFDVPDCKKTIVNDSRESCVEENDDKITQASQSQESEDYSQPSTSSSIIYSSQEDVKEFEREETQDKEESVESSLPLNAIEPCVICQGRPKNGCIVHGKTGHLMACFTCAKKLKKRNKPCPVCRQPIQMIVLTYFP
Large screens that a line does not name were inactive. Shown are actives, neighbours in structure and some others; about 6.9% of the full set was active somewhere.

CC(=O)N1c2ccc(Cl)cc2C2C=CCC2C1c1cccc2ccccc12 (stereo not drawn)	CSC inhib 78 (no result: SKKanGAS inh, Mdm2-MdmX inh)
CN(C)c1ccc(/C=C2\SC(=S)N(Nc3ncc(C(F)(F)F)cc3Cl)C2=O)cc1	none (no result: CSC inhib)
Cc1ccc(NCc2ccccc2F)cc1	none
O=C(O)c1ccc(N/N=C/c2ccc(-c3ccc(Cl)cc3Cl)o2)cc1	SKKanGAS inh 84
NC(=O)c1ccccc1NC(=O)/C=C/c1c(Cl)cccc1Cl	none
CC1(C(=O)NS(=O)(=O)c2cccc(OC(F)F)c2)CCN1C(=O)Cc1cccs1 (stereo not drawn)	none (no result: CSC inhib, Beta apoptosis, NR3A LBD binder, SKKanGAS inh, Mdm2-MdmX inh)
CC(=O)NC(c1ccccc1)c1nc(-c2cncnc2)cs1 (stereo not drawn)	none (no result: CSC inhib, Beta apoptosis, NR3A LBD binder, SKKanGAS inh, Mdm2-MdmX inh)
O=C(O)c1ccc(N/N=C/c2ccc(-c3cccc(Cl)c3)o2)cc1	SKKanGAS inh 70
Nc1nc(SCC(=O)Nc2ccc(OC(F)(F)F)cc2)[nH]c(=O)c1NC(=O)c1ccc(Br)o1	NR3A LBD binder 17
CCN=C1S/C(=C/c2ccc(-c3ccc(Cl)cc3C(=O)O)o2)C(=O)N1CC	none
COc1ccc(S(=O)(=O)NC(=O)C2(C)CCN2C(=O)C2(c3ccccc3)CC2)cc1 (stereo not drawn)	none (no result: CSC inhib, Beta apoptosis, NR3A LBD binder, SKKanGAS inh, Mdm2-MdmX inh)
C=CCOC(=O)C1=C(C)NC(SCC(N)=O)=C(C#N)C1c1ccc(C)cc1 (stereo not drawn)	none
Cc1ccccc1/C=N/Nc1nc2ccccc2[nH]1	SKKanGAS inh 68 (no result: Beta apoptosis)
Nc1nonc1-n1nnc(C(=O)N/N=C/c2cccnc2)c1CSc1ccc(Cl)cc1	NR3A LBD binder 12
O=C(Cn1nc2n(c1=O)-c1ccccc1SC2)N/N=C/c1ccncc1	none
O=c1c2c([N+](=O)[O-])cc([N+](=O)[O-])cc2sn1Cc1ccccc1	SKKanGAS inh 85 (no result: NR3A LBD binder)
COc1ccc([C@@H]2[C@@H]3C(=O)N(C(C)(C)C)C(=O)[C@@H]3[C@]3(C)C(=O)N(c4ccc(C(F)(F)F)cc4)C(=O)N23)cc1	none
CCn1c(C)c(C)c2cc(C(=O)N3CCc4ccccc4C3)ccc21	Beta apoptosis 113
C/C(=N\Nc1nc(N)cc(Cl)n1)c1ccc(Cl)c(Cl)c1	NR3A LBD binder 18
O=c1oc2ccccc2c(NCc2ccccc2F)c1[N+](=O)[O-]	none
CC(C)(C)C1CCC(=NNc2ccc(S(N)(=O)=O)cc2[N+](=O)[O-])CC1 (stereo not drawn)	NR3A LBD binder 16 (no result: Beta apoptosis)
NS(=O)(=O)c1ccc(N/N=C/c2ccc(O)c(O)c2O)c([N+](=O)[O-])c1	none (no result: CSC inhib, Beta apoptosis, SKKanGAS inh, Mdm2-MdmX inh)
COc1cc(NC(=O)COC(=O)[C@@H]2CCCN2S(=O)(=O)c2ccc(Cl)cc2)cc(OC)c1OC	NR3A LBD binder 11 (no result: CSC inhib)
Cc1ccc(NC(=O)CC2C(=O)N(Cc3ccccc3)C(=S)N2NC(=O)c2ccccc2)c(C)c1 (stereo not drawn)	NR3A LBD binder 11
COc1ccc(-c2c(C)c3cc(O)ccc3oc2=O)cc1OC	NR3A LBD binder 42
S=c1[nH]nc(COc2ccccc2)n1/N=C/C(Cl)=C/c1ccccc1	CSC inhib 142
C/C(=N/OC(=O)c1ccc(Cl)cc1Cl)c1oc(C)nc1C	none
CN(C(=O)c1cccc(NC(=O)Cc2ccc(NC(=O)C3CCCN(S(=O)(=O)c4cccc([N+](=O)[O-])c4)C3)cc2)c1)C1CCC1 (stereo not drawn)	NR3A LBD binder 11 (no result: CSC inhib, Beta apoptosis, SKKanGAS inh, Mdm2-MdmX inh)
CCCCN(C)CCNC(=O)c1cn(C)c(=O)c2c1c1ccccc1n2C	none
Cc1ccc(CN2CCN(C(=O)CC(C)C)CC2)cc1	none (no result: Beta apoptosis)
Cc1ccc(Cn2c(=N)n(CC(=O)c3ccccc3)c3ccccc32)cc1	Beta apoptosis 98
Cc1cc(CN(C)C(=O)CC2C(=O)NCCN2Cc2ccc(-c3ccccc3)cc2)on1 (stereo not drawn)	none
Cc1cc(C)c(N2C(=O)CC(Sc3ccccc3N)C2=O)c(C)c1 (stereo not drawn)	none (no result: CSC inhib, Beta apoptosis, NR3A LBD binder, SKKanGAS inh, Mdm2-MdmX inh)
O=C(O)c1ccccc1NS(=O)(=O)c1ccc(N/N=C/c2ccc(O)c(O)c2)c([N+](=O)[O-])c1	NR3A LBD binder 16 (no result: CSC inhib, Beta apoptosis, SKKanGAS inh, Mdm2-MdmX inh)
COc1cccc(NC(=O)COC(=O)CCCc2c[nH]c3ccccc23)c1	none
CCCCNc1c(-c2ccc(OC)c(SC3CCCCC3)c2)nc2cnccn12	SKKanGAS inh 104
O=C(NCCO)Nc1ccc(Cl)cc1	none
COC(=O)c1sc2nc(-c3ccco3)ccc2c1N	none
CN(C)S(=O)(=O)c1ccc(NC(=O)/C=C/c2ccccc2Cl)cc1	NR3A LBD binder 26.6
O=C(NCc1ccccc1)c1ccco1	none
CCOc1ccc(Nc2nc(N3CCCCC3)nc(N3CCCCC3)n2)cc1	SKKanGAS inh 62
COc1ccccc1NS(=O)(=O)c1ccc(N/N=C/c2ccccc2OCC(=O)O)c([N+](=O)[O-])c1	none
CC(C)C(=O)Nc1nnc(SCC(=O)Nc2ccc3c(c2)OCO3)s1	NR3A LBD binder 36 (no result: CSC inhib)
CC1CC(C)CN(C(=O)C2CCC(CNS(=O)(=O)c3ccccc3)CC2)C1 (stereo not drawn)	none
Cc1ccc2nc(-c3ccc(NC(=O)c4ccco4)cc3)[nH]c2c1	NR3A LBD binder 31 (no result: CSC inhib)
Cc1cc(C2N=C(N)Nc3nc4ccccc4n32)c(C)n1-c1ccccc1Cl (stereo not drawn)	NR3A LBD binder 12
O=C(CSc1nnc(-c2ccccc2)n1Cc1ccccc1)NNC(=O)c1ccccc1O	none (no result: CSC inhib, Beta apoptosis)
CCOc1ccc(NC(=O)Nc2nc3ccc(S(C)(=O)=O)cc3s2)cc1	NR3A LBD binder 30
COC(=O)c1cc(S(=O)(=O)Nc2nn(C)c3ccccc23)oc1C	NR3A LBD binder 11
NC(=O)COC(=O)c1cccc(NS(=O)(=O)/C=C/c2ccccc2)c1	NR3A LBD binder 12 (no result: CSC inhib)
COc1ccc(NC(=O)c2ccc(S(=O)(=O)N(C)C)cc2)cc1OC	NR3A LBD binder 20
CCN(C(=O)c1c(C)noc1C)c1c(N)n(Cc2ccccc2)c(=O)[nH]c1=O	none (no result: CSC inhib, SKKanGAS inh)
Brc1ccc(-c2ccc(/C=N/Nc3nc4ccccc4[nH]3)o2)cc1	NR3A LBD binder 31, SKKanGAS inh 89
COc1ccc(NC(=O)Nc2nnc(-c3ccncc3)s2)cc1	NR3A LBD binder 11
CC(=O)Nc1ccc(NC(=O)C(C)OC(=O)CCN=C2NS(=O)(=O)c3ccccc32)cc1 (stereo not drawn)	none
CCOC(=O)C1C(C(=O)OC)=C(c2ccc(OC)cc2)c2ccccc2N1S(=O)(=O)C(F)(F)F (stereo not drawn)	NR3A LBD binder 11 (no result: CSC inhib, Beta apoptosis, SKKanGAS inh)
CC(=O)Nc1ccc(NC(=S)Nc2ccccc2)cc1	none
Cc1nc2ccccc2c(=O)n1NC(=O)c1c(O)c2c(n(CC(C)C)c1=O)CCCC2	none (no result: CSC inhib)
c1ccc(-c2nnc(-c3ccccc3)c(-c3c[nH]c4ccccc34)n2)cc1	NR3A LBD binder 15
O=C(OCc1ccccc1)c1ccc2c(c1)-c1ccccc1C2=O	SKKanGAS inh 55.3
COc1ccc(C)cc1S(=O)(=O)Nc1ccc2c(c1)N(C(C)=O)CCC2	none (no result: CSC inhib)
O=C(Nc1ccc(Oc2cccc3ccccc23)cc1)c1ccco1	SKKanGAS inh 79
COc1cc(/C=C2\SC(=N)N(c3ccc4c(c3)OCO4)C2=O)cc(OC)c1O	NR3A LBD binder 11
COc1cc(CCN=Cc2cc(Cl)cc(Cl)c2O)c([N+](=O)[O-])cc1OC	none (no result: CSC inhib, Beta apoptosis, NR3A LBD binder, SKKanGAS inh, Mdm2-MdmX inh)
COc1ccc(OCCCC(=O)Nc2cccc([N+](=O)[O-])c2)cc1	NR3A LBD binder 16
O=C(CSCc1ccccc1Cl)Nc1c[nH]c(=O)[nH]c1=O	none
CCOc1ccc(NC(=O)Nc2ccc3c(c2)N(C)C(=O)CS3)cc1	NR3A LBD binder 18 (no result: Beta apoptosis)
